# The supplement of paper PMC12582362
# Counter-ions that a name gives are not always drawn. About 30 (2%) of roughly 1,500 compounds showed activity. Only a selection was taken, and actives are over-represented in it overall. A number with no mark means an inactive call.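 The calls were made as follows: active = robust z-score below -2; a few such results were not called.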
# Test system: optoTopBP1 Flp-In 293 T-REx (HEK293) cells
# Experiment: light-induced TopBP1 condensate (nuclear foci) count, plate-normalised robust z-score vs non-control wells; higher = more TopBP1 condensates (negative = condensation inhibitor), active = hit call of the paper
# Settings: 10 µM; incubation time 2 h
row,SMILES,light-induced TopBP1 condensate (z-score)
1,OC(CNCC(O)C1CCc2cc(F)ccc2O1)C1CCc2cc(F)ccc2O1 (stereo not given) [Nebivolol hydrochloride],-0.227
2,CN(C)[C@@H]1C(O)=C(C(N)=O)C(=O)[C@@]2(O)C(O)=C3C(=O)c4c(O)cccc4[C@@](C)(O)[C@H]3C[C@@H]12 [Tetracycline hydrochloride],0.0489
3,N[C@H](Cc1ccccc1)C(=O)O [D-phenylalanine],-1.1
4,O=C(O)c1cc(/N=N/c2ccc(S(=O)(=O)Nc3ccccn3)cc2)ccc1O [Sulfasalazine],-0.0783
5,CCCNC(C)(C)C(=O)Nc1ccccc1C [Quatacaine],-0.106
6,COCCCOc1ccnc(C[S+]([O-])c2nc3ccccc3[nH]2)c1C (stereo not given) [Rabeprazole Sodium salt],-0.658
7,COc1ccc(C2C(=O)c3ccccc3C2=O)cc1 [Anisindione],0.789
8,CN1CCCCC1CCN1c2ccccc2Sc2ccc([S+](C)[O-])cc21 (stereo not given) [Mesoridazine besylate],0.412
9,CN(C)CCOC1=Cc2ccccc2Sc2ccc(Cl)cc21 [Zotepine],0.612
10,CC(=O)OC[C@H]1O[C@@H]([S-])[C@H](OC(C)=O)[C@@H](OC(C)=O)[C@@H]1OC(C)=O.CCP(CC)CC.[Au+] [Auranofin],-4.74 (active)
11,CC1=C(C)C(=O)C(C(CCCCCC(=O)O)c2ccccc2)=C(C)C1=O (stereo not given) [Seratrodast],-1.1
12,CC(C)N1CCN(c2ccc(OCC3COC(Cn4cncn4)(c4ccc(Cl)cc4Cl)O3)cc2)CC1 (stereo not given) [Terconazole],-0.114
13,OC[C@H]1O[C@@H](c2ccc(Cl)c(Cc3ccc(O[C@H]4CCOC4)cc3)c2)[C@H](O)[C@@H](O)[C@@H]1O [Empagliflozin],0.47
14,C=CCOc1ccc(CC(=O)O)cc1Cl [Alclofenac],0.0679
15,CCCCOC(=O)c1ccccc1Nc1cccc(C(F)(F)F)c1 [Ufenamate],-0.0275
16,CC[C@]12CCCN3CCc4c(n(c5ccccc45)[C@@](O)(C(=O)OC)C1)[C@@H]32 [Vincamine],-0.735
17,CC(=O)Nc1c(I)c(NC(C)=O)c(I)c(C(=O)O)c1I [Diatrizoic acid dihydrate],-0.965
18,Cc1ccc2c(Cl)cc(Cl)c(O)c2n1 [Chlorquinaldol],-9.09 (active)
19,CC1(C)O[C@@H]2C[C@H]3[C@@H]4CCC5=CC(=O)C=C[C@]5(C)[C@H]4[C@@H](O)C[C@]3(C)[C@]2(C(=O)CO)O1 [Desonide],-0.951
20,CC(C)NC(=N)NC(=N)Nc1ccc(Cl)cc1 [Proguanil hydrochloride],-0.256
21,O=C(NCCCN1CCOCC1)c1ccc(Cl)cc1 [Eprobemide],0.149
22,Cc1ccc(C)c(OCCCC(C)(C)C(=O)O)c1 [Gemfibrozil],0.575

row,SMILES,light-induced TopBP1 condensate (z-score)
1,CC(=O)OC(C)OC(=O)C(C)c1ccc(-c2ccccc2)c(F)c1 (stereo not given) [Flurbiprofen axetil],-0.559
2,C=C(NC(=O)C(=C)NC(=O)c1csc(C2=N[C@@H]3c4csc(n4)[C@H]4NC(=O)c5csc(n5)[C@H]([C@](C)(O)[C@@H](C)O)NC(=O)[C@H]5CSC(=N5)/C(=C/C)NC(=O)[C@H]([C@@H](C)O)NC(=O)c5csc(n5)[C@]3(CC2)NC(=O)[C@H](C)NC(=O)C(=C)NC(=O)[C@H](C)NC(=O)[C@H]([C@@H](C)CC)N[C@@H]2C=Cc3c([C@H](C)O)cc(nc3[C@H]2O)C(=O)O[C@@H]4C)n1)C(N)=O [Thiostrepton],-3.34 (active)
3,COc1cc(NC(C)CCCN)c2ncccc2c1 (stereo not given) [Primaquine diphosphate],-1.07
4,C[C@H]1[C@H](OC(=O)CCC(=O)O)O[C@@H]2O[C@@]3(C)CC[C@H]4[C@H](C)CC[C@@H]1[C@@]24OO3 [Artesunate],-0.0235
5,OCCOCCN1CCN(C2=Nc3ccccc3Sc3ccccc32)CC1 [Quetiapine hemifumarate],0.443
6,O=C(Oc1cccc2cccnc12)c1ccccc1 [Benzoxiquine],-0.428
7,CCOCCn1c(N2CCCN(C)CC2)nc2ccccc21 [Emedastine],-0.971
8,CNCCCC1c2ccccc2C=Cc2ccccc21 [Protriptyline hydrochloride],-2.86 (active)
9,CN(C)c1ccc2nc3ccc(=[N+](C)C)cc-3sc2c1 [Methylene blue],-8.05 (active)
10,N[C@@H]1CCCCN(c2c(F)cc3c(=O)c(C(=O)O)cn(C4CC4)c3c2Cl)C1 [Besifloxacin hydrochloride],-0.0694
11,CC=CC(=O)N(CC)c1ccccc1C [Crotamiton],-1.09
12,OCCN1CCN(CC/C=C2/c3ccccc3Sc3ccc(Cl)cc32)CC1 [Zuclopenthixol dihydrochloride],-0.966
13,COc1cc(N)cn[n+]1-c1ccccc1 [Amezinium metilsulfate],0.428
14,CCN(CC)C(=S)SSC(=S)N(CC)CC [Disulfiram],-4.41 (active)
15,CCOc1ccc2nc3cc(N)ccc3c(N)c2c1 [Ethacridine lactate],0.0605
16,CC(C)c1ccc2oc3nc(N)c(C(=O)O)cc3c(=O)c2c1 [Amlexanox],-0.968
17,Nc1c2ccccc2nc2ccccc12 [Aminacrine],-2.02
18,COc1ccc(CN(CCN(C)C)c2ccccn2)cc1 [Pyrilamine maleate],-1.49
19,CN[C@@H]1[C@@H](O)[C@@H](O[C@@H]2[C@@H](O)[C@H](O[C@H]3OC(CN)=CC[C@H]3N)[C@@H](N)C[C@H]2N)OC[C@]1(C)O [Sisomicin sulfate],0.652
20,CCN(CC)CCCC(C)Nc1ccnc2cc(Cl)ccc12 (stereo not given) [Chloroquine diphosphate],-0.187
21,CC(C(=O)O)c1ccc(C(=O)c2cccs2)cc1 (stereo not given) [Suprofen],-0.434
22,CO[C@H]1/C=C/O[C@@]2(C)Oc3c(C)c(O)c4c(c3C2=O)C2=NC3(CCN(CC(C)C)CC3)NC2=C(NC(=O)/C(C)=C\C=C\[C@H](C)[C@H](O)[C@@H](C)[C@@H](O)[C@@H](C)[C@H](OC(C)=O)[C@@H]1C)C4=O [Rifabutin],-0.0256

row,SMILES,light-induced TopBP1 condensate (z-score)
1,O=C1c2c(O)cccc2Cc2cccc(O)c21 [Anthralin],-0.589
2,Cc1onc(-c2ccccc2)c1-c1ccc(S(N)(=O)=O)cc1 [Valdecoxib],-1.03
3,NC(=O)c1ncn([C@@H]2O[C@H](CO)[C@@H](O)[C@H]2O)c1O [Mizoribine],-0.419
4,CC(C)(CO)[C@@H](O)C(=O)NCCC(=O)NCCSSCCNC(=O)CCNC(=O)[C@H](O)C(C)(C)CO [Pantethine],0.505
5,O=c1[nH]cnc2c1ncn2[C@@H]1O[C@H](CO)[C@@H](O)[C@H]1O [Inosine],-0.394
6,Cc1cc(/C=C/c2ccc3cc(N(C)C)ccc3[n+]2C)c(C)n1-c1ccccc1 [Pyrvinium pamoate],-4.74 (active)
7,CC(=O)N[C@@H](CC(=O)N[C@@H](CCC(=O)O)C(=O)O)C(=O)O [Spaglumic acid],1.44
8,Cc1ncc([N+](=O)[O-])n1CC(C)O (stereo not given) [Secnidazole],0.994
9,O=c1oc2cc(O)ccc2s1 [Tioxolone],0.00597
10,CCCC(=O)N1CCCN(c2nc(N)c3cc(OC)c(OC)cc3n2)CC1 [Bunazosin hydrochloride],0.537
11,"O=C1c2cccc(O)c2C(=O)c2c(O)cccc21 [1,8-Dihydroxyanthraquinone]",-2.97 (active)
12,CC(=O)OC[C@H]1O[C@@H](n2ncc(=O)[nH]c2=O)[C@H](OC(C)=O)[C@@H]1OC(C)=O [Azaribine],0.84
13,CCOC(=O)[C@H](CCc1ccccc1)N[C@@H](C)C(=O)N(CC(=O)O)C1Cc2ccccc2C1 [Delapril Hydrochloride],0.988
14,CSc1nc2cc(Cl)c(Oc3cccc(Cl)c3Cl)cc2[nH]1 [Triclabendazole],-2.43 (active)
15,Cc1cc(C(C)(C)CC(C)(C)C)ccc1OCCOCC[N+](C)(C)Cc1ccccc1 [Methyl benzethonium chloride],-0.593
16,Cc1cc2nc3ccc(N(C)C)cc3[s+]c2cc1N [Tolonium chloride],-9.72 (active)
17,NC[C@H]1O[C@H](O[C@H]2[C@H](O)[C@@H](O[C@H]3O[C@H](CO)[C@@H](O)[C@H](N)[C@H]3O)[C@H](N)C[C@@H]2N)[C@H](N)C[C@@H]1O [Tobramycin],-0.114
18,Oc1c(Cl)cc(Cl)c2cccnc12 [Chloroxine],-0.15
19,Cn1c(=O)c2c(ncn2CCO)n(C)c1=O [Etofylline],0.502
20,CC(C)(C)NCC(O)CSc1nc(-c2ccc(C(N)=O)s2)cs1 (stereo not given) [Arotinolol hydrochloride],-0.455
21,Nc1ccn([C@@H]2O[C@H](CO)[C@@H](O)[C@@H]2O)c(=O)n1 [Cytarabine],-1.9
